Sampled rows, rich in hits. Any-hit rate of the full collection: about 7%.
USP28 block – blocks human USP28 ubiquitin-rhodamine cleavage | Q96RU2 | purified USP28, Ub-rhodamine cleavage fluorescence, 30 min | inhibition, % at 25 µM | 47,000 compounds, 3% hits | AID 1645857
USP30 inh – blocks human USP30 ubiquitin-rhodamine cleavage. purified USP30, Ub-rhodamine cleavage fluorescence. inhibition, % at 25 µM. 47,000 compounds, 5.3% hits
Hits are given with their value; - = inactive. No stated cut-off is given here; in the data, active means inhibition above about 30%; inactive means the rest.

SMILES	USP28 block	USP30 inh
O=C(COC(=O)c1ccc(NS(=O)(=O)c2ccc(F)c(F)c2)cc1)Nc1ccc(OCc2ccccc2)cc1	-	-
O=C(NC1CCCC1)C1CN(C(=O)c2ccc(F)cc2)CC12CCOCC2 (stereo not given)	-	-
COC(=O)c1ccc(Cn2cnc3ccc(F)cc3c2=O)o1	86.6	-
O=C(Cn1ccc2ccccc21)NCc1ccccn1	-	-
CCN(Cc1ccccc1)c1ccc(/C=C(\C#N)c2nc3ccccc3[nH]2)cc1	-	-
COc1ccc(NC(=O)C(C)OC(=O)CNC(=O)c2ccc(Cl)cc2Cl)cc1 (stereo not given)	-	-
O=C(CCc1ccc(S(=O)(=O)N2CCOCC2)cc1)NC(c1ccccc1)c1ccccc1	-	-
O=S(=O)(Nc1ccc2[nH]ncc2c1)c1ccc2c(c1)CCCC2	-	-
COc1cccc(CNC(=O)c2[nH]nc3c2CCc2ccccc2-3)c1	-	-
COc1cc(NC(=O)Cn2c(=O)n(CC3CCC(C(=O)NC4CCCC4)CC3)c(=O)c3ccccc32)cc(OC)c1 (stereo not given)	-	44
COc1ccc(CCNC(=O)c2coc3ccccc3c2=O)cc1OC	-	-
COc1ccc(NS(=O)(=O)c2cc(NC(=O)CC(=O)c3ccc([N+](=O)[O-])cc3)ccc2Cl)cc1	-	-
O=C(Nc1ccc(O)cc1)c1cccn2c(-c3ccccc3F)nnc12	37.4	-
CCc1cc(=O)[nH]c(NC2CCN(CC(=O)Nc3ccc(OC)cc3)CC2)n1	-	-
Oc1cccc2c(-c3ccc(O)c4c(O)cccc34)ccc(O)c12	92.4	93.8
Cc1cccc(Nc2nc(Nc3cccc(C(F)(F)F)c3)nc(N3CCOCC3)n2)c1	-	-
CCOC(=O)c1ccc(S(=O)(=O)N2CCC(C(=O)OC(C)C(=O)Nc3cccc([N+](=O)[O-])c3)CC2)cc1 (stereo not given)	42	83
Cc1ccccc1Cn1nc(C)c(NC(=O)c2c(C)nn(C(F)F)c2C)c1C	-	-
Cc1ccc(NC(=O)c2cccc(-n3cnnn3)c2)cc1	-	-
Cc1ccc(C(=O)Nc2ncc3c(Cl)cccc3n2)cc1	-	33
CC(C)NS(=O)(=O)c1ccc(CCC(=O)Nc2ccc(Oc3ccccc3)cc2)cc1	-	-
COc1cccc(CN[C@H]2[C@H](O)[C@H](O)C[C@@H]2c2ccccc2)c1	-	-
COc1cccc(NC(=O)CCc2c(C)nc3c(c2C)c(=O)n(C)c(=O)n3C)c1	37.1	35.0
Cc1nc2nc(N)[nH]c(=O)c2[nH]1	-	-
CC(C)(C)c1ccc(C(=O)Nc2ccc(Oc3cccnc3)nc2)cc1	53	-
SMILES	USP28 block	USP30 inh
CCOc1ccccc1C(=O)N1CCN(Cc2c(C)noc2C)CC1	-	-
N#Cc1ccc(NC(=O)COc2ccc(-n3cnnn3)cc2)cc1	-	36.8
O=C(C1CCCC1)N1CCC(c2nc3c(nnn3Cc3ccccc3Cl)c(=O)[nH]2)CC1	-	38.8
CC1(c2nnc(-c3ccc4c(c3)OCCO4)o2)CCOCC1	-	-
O=C(c1ccc(C(F)(F)F)cc1)N1CCC(c2noc(-c3cccc(F)c3)n2)CC1	-	-
Cc1cccc(-c2c(NC(=O)c3cccs3)n(C)c3ccccc3c2=O)c1	-	-
Cc1noc(C)c1COc1cccc(C(=O)Nc2cccc(Cl)c2)c1	-	-
CCc1noc(NC(C)=O)c1-c1ccc(C)c(S(=O)(=O)N2CCC(C)CC2)c1	-	-
Cc1ccc(C2c3c(-c4ccccc4O)n[nH]c3C(=O)N2Cc2ccco2)cc1 (stereo not given)	65.1	45.8
CCc1ccc(Nc2nc3ccncc3n(Cc3ccccc3)c2=O)cc1	-	-
COc1ccc(S(=O)(=O)Nc2c(C)c(C)cc3c2nc(C)n3Cc2cccc(C)c2)cc1	-	33
C[C@H]1O[C@@H](c2ccc3c(c2O)C(=O)c2ccc(C[C@@](C)(O)CC(=O)O)c(O)c2C3=O)C[C@@H](O)[C@@H]1O	-	-
O=C(Nc1ccccc1)c1nc(-c2cn(Cc3ccc(F)cc3)nn2)no1	37	55
COc1ccc(OC)c(C2CC(=O)Nc3n[nH]c(-c4ccccc4)c32)c1 (stereo not given)	-	36
Cc1ccc(N(Cc2ccc(NC(=O)C3CC3)cc2)C(=O)c2cccs2)cc1	-	-
COc1ccc(CN2CCC3(CCCNC3=O)CC2)cc1OCc1ccccc1	-	-
CCc1cccc(NC(=O)Cn2c(C)cc(-c3nnc(C)o3)c2C)c1	-	-
COc1cccc(NC(=O)/C=C/c2cccc3ccccc23)c1	-	-
COC(=O)c1ccccc1NC(=O)CSc1nnc(-c2ccc(C(C)(C)C)cc2)n1C1CCCC1	-	52.4
Cc1ccc(CNC(=O)c2ccccc2OCc2ccc(Cl)cc2)cc1	-	-
O=C(Cc1ccccc1F)N1CCC(Nc2ncnc3c2CCC3)C1 (stereo not given)	-	-
Cc1ccc(C)c(Cn2cc(S(=O)(=O)N3CCCC3)ccc2=O)c1	-	-
Cc1cccc(NS(=O)(=O)c2ccc3c(c2)CCCC(=O)N3)c1C	-	-
CC(C(=O)NCCc1ccccc1)n1nc(-c2ccccc2)c2cc(Cl)ccc21 (stereo not given)	-	55
Cc1ccc(S(=O)(=O)C(CNC(=O)c2c(F)cccc2Cl)c2cccnc2)cc1 (stereo not given)	-	-
SMILES	USP28 block	USP30 inh
O=C(CC(c1cccc(F)c1)n1cccc1)Nc1ccc(F)c(Cl)c1 (stereo not given)	-	36
O=C(c1ccc[nH]1)N1CCC2(CC(=O)N(c3ccc(F)cc3)C2)C1 (stereo not given)	-	-
O=c1cc(-c2ccncc2)nc(C2CCCN(Cc3cccc(F)c3F)C2)[nH]1 (stereo not given)	-	-
O=C(NCC1CCN(CCc2ccccc2)C1)Nc1ccc(F)cc1 (stereo not given)	-	-
O=C(Nc1ccc(SCc2nnc(-c3ccccc3)o2)cc1)C1CC1	61	-
O=C(Nc1nc2ccc(Oc3ccccc3)cc2s1)c1ccccn1	-	-
CCOC(=O)N1CCN(C(=O)CCc2c(C)c3ccc(O)cc3oc2=O)CC1	-	-
O=C(NCc1ccc2c(c1)OCO2)c1nnc(C(=O)Nc2ccc(F)cc2)s1	-	-
O=C(COc1ccc(-n2cnnn2)cc1)N1c2ccccc2OCC1c1ccccc1 (stereo not given)	-	-
O=C(Cc1ccc(Cl)cc1)N1CCC2(CN(CCCc3ccccc3)C2)C1	-	-
Cc1ccc(-c2c(NC(=O)c3cccc([N+](=O)[O-])c3)n(C)c3ccccc3c2=O)cc1	-	32
Cc1nc2nc(NC(=O)C3CCCCC3)[nH]n2c(=O)c1Cc1ccccc1	-	-
Cc1ccc(C(=O)NCc2ccc(N3CCOCC3)nc2)cc1F	-	-
CCCCc1nc2sc3c(SCC(=O)Nc4ccc(OC)cc4)ncnc3c2c2c1CCC2	-	47.6
COc1ccc(Cl)c(NC(=O)C2CC(=O)Nc3cc(-c4ccccc4)nn32)c1 (stereo not given)	-	-
Cc1ccc(Nc2nc3c(S(=O)(=O)c4ccccc4)nnn3c3ccccc23)c(C)c1	-	-
COc1cc2nc(NC(=O)c3ccc(F)cc3Cl)sc(=O)c2cc1OC	78	92
Cc1nnc2c(NC(=O)c3cc(F)ccc3F)cccn12	-	-
COc1ccc(CN2C(=O)C3=C(CCCC3)C2OC)cc1 (stereo not given)	-	-

Bioassay records as filed in PubChem.
